Source: the supplement of paper PMC6555819

test system: PPARa:RXRa (NR concentration 270 nM, RXRa partner concentration 90 nM); assay: PBM binding z-score (relative to random genomic background probes); higher = stronger binding; sequences stand for … in GC…GCGATTGACAGCGTAGAATGAAGG
Description: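 Protein-binding microarray (Agilent 4x180K custom design, double-stranded 60-nt probes: 5' GC cap, 34-nt variable region, 24-nt constant primer region; full probe sequence given). Purified or IVT nuclear receptor:RXRα heterodimers (3:1 NR:RXRα, mostly 270:90 nM) or homodimers were incubated for 1 h in PBS with 2% milk and no ligand, then detected with Alexa488 antibodies. Fluorescence from o1-orientation probes (~5 replicates averaged) was converted to z-scores against 500 random hg19 background probes. Variable regions are seed direct-repeat (DR0–DR5) sites, all their single-nucleotide variants and half-site ablations.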

Sequence	PBM binding z-score
CGTCCAAGGTTAAGGTCAGTGAAAGAGACTCGAA	3.78
AGTCAAAGTTCATCTAGGTAACATAAGATATGCT	5.11
CCTACTGGGCCACTAAAGGTCATTGATTCAGTGA	4.62
ATATGTAGGTTAGCTGAGGTCATTCAGACTAGGC	4.55
GCTTAAGGGTCAAAGGTTATAGCATGAATAGAAT	7.18
TAGCCTAGGTCATGCGGCCCAGTATAGTGTCGGC	3.52
TCTAGTTGGTCAAAGGTCACGCACTCGAAATGCG	6.76
CTATGTAGGTTACGGGGGTCATTCAGTTTGAAAG	6.13
TTACCAAGGTCAAGGTCGTTGATCCCTCTGTAGA	5.9
CCTCGGAGGACAACAGGAGGTCATAGCTGCCAGA	3.13
CCTTACGGGTCACTCCAGGTCATAGCATCGGAGT	4.91
CGAACTAGGTCACCCAGGACAGTGAATACATTGA	4.82
AGAATGGGGTTATACGTAGATCAGGGAAGAAAGT	5.16
ATCGAAAGGTCGAAGGTGAGCATACCCACCCGAA	5.01
CGAACTAGGTCATTGACAGGACAGTGGATAGTAA	4.75
TCTAGTTGGTCTAAGGTCACACACTCGAAATGCG	4.7
ACTTACGGCTCAACGAGGTTATAGCACGCGTATA	0.734
CCTAGTTGGTCAAGGTCACACCCGCTATAGGTAC	3.85
CGTCCAAGGTCTAGGTCAGTGAAAGAGACTCGAA	1.06
CCTCGGAGGACAGAAGGTCAAAGCTGTCCGCTTT	3.67

Sequence	PBM binding z-score
ATCGAAAGGTCCAAGGTGAGTATACCCACCCGAA	0.771
TGTCAATGTTCAAAGGTAACGTAAGTATCCACAC	1.3
CAAACTAGGTCACTAAAGGTCAAAGTCGAATGAC	6.51
TTGCCAAGGTGAAAGGTCGTTGATGCACGCCTTG	5.16
ACTCGGAGGACAAAGGTCAGGGCTACGCCAGTGA	4.98
AGTCAAAGTGCATCTAGGTAACGTAAGATATGCT	1.21
CGTCAAAGGTCAGAGAGGTCAGTGAATGCCGAGT	6.13
ACTAGTTGGTCAGCTGAGGTCACACCCAATTCGG	3.46
GTTACAGGGTCAAGGCCAGAGTACGCGTATTGAT	5.59
CCTACTGGGCCAAAAAGGTCATTGATGCCGATAA	4.51
AGTCAAACTTCAGGACGAGGTAACGTAAAGCACG	0.0838
ATCGAAAGGTCGACCAGGTGAGTATACACCGTTT	4.53
AACGAAAGGTCGAAGGTGAGTATACCCACCCGAA	4.89
CGAACTACGTCATCCAGGACAGTGAATACATTGA	-0.0578
CCTTACGGGTCCCTCCAGGTTATAGCATCGGAGT	-0.0853
ATATGTAGGTTATCGGGTCATACAGTTTGCGCAT	5.09
CGCACTAGGTCATCCAGGACAGTGAATACATTGA	4.49
TCTGCTAGGTCAACGTTGGTCAGCTAATCTGCTA	3.2
CCTACTGGGCCAAAGGTGATTGATTCCAATGCTC	4.5
TACCCTAGGTCATGGGCCAGTATACCACGCGAAC	4.51
